Inconclusive results are not listed. Unmarked numbers belong to inactive results. The source made the active and inactive calls. Calls come from the whole dose curve; as a rule, active = well fitted activation curve with a large enough effect; inconclusive = small, poorly fitted or top-dose-only effect; inactive = no such curve, though single readings can be large or run the other way.
Potency is the fitted concentration of half-maximal effect.

Chain of Relaxin receptor 1 (Homo sapiens) (Q9HBX9 whole entry, looked up): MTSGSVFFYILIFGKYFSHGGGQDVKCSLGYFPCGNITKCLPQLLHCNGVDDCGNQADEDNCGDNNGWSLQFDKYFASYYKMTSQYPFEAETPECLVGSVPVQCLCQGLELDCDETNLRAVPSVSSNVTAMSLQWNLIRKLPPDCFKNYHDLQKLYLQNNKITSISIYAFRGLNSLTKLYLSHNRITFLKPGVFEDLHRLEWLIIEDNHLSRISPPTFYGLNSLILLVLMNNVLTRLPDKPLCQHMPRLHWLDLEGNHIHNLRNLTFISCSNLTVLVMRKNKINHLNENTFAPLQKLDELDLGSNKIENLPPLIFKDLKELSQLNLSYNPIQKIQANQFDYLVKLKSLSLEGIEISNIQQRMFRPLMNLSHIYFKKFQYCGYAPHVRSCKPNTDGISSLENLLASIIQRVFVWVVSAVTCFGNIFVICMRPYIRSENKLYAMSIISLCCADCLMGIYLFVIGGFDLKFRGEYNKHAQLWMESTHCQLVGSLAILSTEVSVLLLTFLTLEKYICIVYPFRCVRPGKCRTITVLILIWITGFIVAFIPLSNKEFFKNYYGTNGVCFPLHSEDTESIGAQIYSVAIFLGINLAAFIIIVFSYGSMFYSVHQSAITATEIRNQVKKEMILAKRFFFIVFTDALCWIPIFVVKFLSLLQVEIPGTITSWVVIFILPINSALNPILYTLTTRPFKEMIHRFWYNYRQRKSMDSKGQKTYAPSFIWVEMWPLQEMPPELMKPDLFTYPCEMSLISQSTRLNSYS

The target in the test is Relaxin receptor 1 (Homo sapiens) (UniProt Q9HBX9). Put plainly: qHTS Assay for Agonists of the Relaxin Receptor RXFP1: THP1 Hit Validation.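 For activation: 0% = buffer alone basal and 100% = 29 nM porcine relaxin.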 Note: nearly all actives have a fitted effect of over 60% in size. The following applies: THP1-RXFP1 cells, cAMP TR-FRET, 30 min; series mostly up to 115 µM; activation: at the top concentration. An outline of the steps:
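Stable RXFP1 THP1 line; 30 min compound exposure at 37C in presence of Ro 20174; cAMP detected by HTRF after lysis.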
Background: In qHTS, concentration-response curves come from the screen itself.
For the compound `COc1cccc(C(=O)CSc2nnc(-c3cc(OC)cc(OC)c3)o2)c1`, the Potency is 12.3 µM (active).

Consider `NC(=O)c1ccccc1NC(=O)CC12CC3CC(CC(C3)C1)C2`, for which the “activation” value is 8.88% [at 125 µM].

As for `O=C(O)c1ccc(CN2C(=O)c3ccc(C(=O)O)cc3C2=O)cc1`, the “activation” value is -0.984%.

As to `COc1ccc(S(=O)(=O)Nc2ccccn2)c(C)c1C`, the “activation” value is -13.7%.

On to `CCCC(=O)Nc1ncnc2c1ncn2[C@@H]1O[C@@H]2COP(=O)(O)O[C@H]2[C@H]1OC(=O)CCC`, for which the Potency was 1.23 µM (active).

Take `O=C(Nc1ccccc1C(=O)NCc1ccccc1)c1ccco1`: the “activation” value was 4.79% [at 125 µM].

On to `Cc1ccc(-c2ccc3nnc(SCC(=O)NCC4CCCO4)n3n2)cc1` (configuration not stated), for which the “activation” value was -27.7%.

As to `C=CCSc1nc2c(c(=O)[nH]1)C(C(C)C)C(C#N)=C(N)O2` (configuration not stated), the “activation” value was -4.28%.

As for `O=C(O)c1cccc(CSc2nnc(Cc3ccccc3)o2)c1`, the “activation” value is 6.08% [at 43.1 µM].

For `Cc1cc(C)n2nc(C(=O)Nc3ccc4c(c3)OCCO4)nc2n1`, the Potency is 8.68 µM (active).

For the compound `O=c1oc2cc(O)c(Cl)cc2c2ccccc12`, the Potency is 8.68 µM (active).

For the compound `COc1ccc(/C=C2/SC(=O)N(CCC(=O)Nc3ccc(C)cc3)C2=O)cc1OC`, the “activation” value is -92.9%.

For the compound `Cc1ccc(C(=O)Nc2ccccc2C(N)=O)o1`, the “activation” value is 10.3% [at 125 µM].

In the case of `CC1(C)O[C@@H]2[C@H](O1)[C@@H](COS(=O)(=O)O)O[C@H]2n1cnc2c(N)ncnc21`, the Potency is 5.48 µM (active).

As to `Brc1ccc2ncnc(NCc3cccnc3)c2c1`, the Potency was 48.9 µM (active).

On to `NS(=O)(=O)c1ccc(CCNC(=O)C2CCN(c3ncnc4c3nc3n4CCCCC3)CC2)cc1`, for which the Potency was 27.5 µM (active).

In the case of `CN(C)c1ccc(NC(=O)C2C3C=CC(C3)C2C(=O)O)cc1` (configuration not stated), the “activation” value is -12%.

(Values after PubChem BioAssay AID492949 (National Center for Advancing Translational Sciences (NCATS), 2010).)
